A selection: hits, their analogues and other compounds. The true share with any hit is near 7.9%.
M1 antag – antagonists of rat M1 muscarinic receptor | Muscarinic acetylcholine receptor M1 (Rattus norvegicus), P08482 | CHO-M1 cells, Fluo-4 calcium, ACh EC80 antagonist mode; hits give low values | B-score at 10 µM | actives 3.4% (n = 64,000) | AID 628, 2007;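 active = calcium fluorescence response, raw or row-and-column corrected B-score, differing from the plate sample mean either way at a set confidence level, mostly lower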
HER2 expr 66K – inhibitors of Her2 protein expression, primary screen, SKBR-3 cells, AlphaScreen, 66K library; Receptor tyrosine-protein kinase erbB-2 (Homo sapiens), P04626; SKBR-3 HER2 protein level, 18-24 h; hits give low values; HER2 level % of control, % at 10 µM; actives 0.69% (n = 65,000); AID 645, 2007;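 active = HER2 level under 5% of the carrier-only control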;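 note: lower value means stronger loss of Her2 protein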
M1 agonist – M1 muscarinic receptor agonists, primary screen, CHO-M1 cells, Fluo-4 calcium, agonist mode. Muscarinic acetylcholine receptor M1. Fluo-4 calcium fluorescence; hits give high values. B-score at 10 µM. actives 3% (n = 64,000). AID 626, 2007;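 active = fluorescence rise, raw or as B-score row- and column-corrected plate score, outside the 99.7% band of its plate's samples, either direction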
Cav32 inh – Cav3.2 calcium influx blockers – cell-based, Fluo-4 calcium fluorescence, FDSS, MLSMR library, primary screen. Voltage-dependent T-type calcium channel subunit alpha-1H (Homo sapiens), O95180. Cav3.2-expressing cells; hits give low values. B-score at 10 µM. actives 4% (n = 100,000). AID 449739, 2010;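 active = single-dose well whose peak fluorescence ratio is a statistical outlier from its plate by either plate-standardised score or position-corrected B-score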
PLAP activator – PLAP enzyme activators, biochemical, luminescence, HTS. AID 696, 2007. actives 1.2% (n = 96,000). activation fold at 20 µM. Alkaline phosphatase, placental type (Homo sapiens), P05187. purified PLAP enzyme, luminescent substrate read-out; hits give high values; in the data active = activation fold above about 2
Target sequence (P05187 whole entry, looked up): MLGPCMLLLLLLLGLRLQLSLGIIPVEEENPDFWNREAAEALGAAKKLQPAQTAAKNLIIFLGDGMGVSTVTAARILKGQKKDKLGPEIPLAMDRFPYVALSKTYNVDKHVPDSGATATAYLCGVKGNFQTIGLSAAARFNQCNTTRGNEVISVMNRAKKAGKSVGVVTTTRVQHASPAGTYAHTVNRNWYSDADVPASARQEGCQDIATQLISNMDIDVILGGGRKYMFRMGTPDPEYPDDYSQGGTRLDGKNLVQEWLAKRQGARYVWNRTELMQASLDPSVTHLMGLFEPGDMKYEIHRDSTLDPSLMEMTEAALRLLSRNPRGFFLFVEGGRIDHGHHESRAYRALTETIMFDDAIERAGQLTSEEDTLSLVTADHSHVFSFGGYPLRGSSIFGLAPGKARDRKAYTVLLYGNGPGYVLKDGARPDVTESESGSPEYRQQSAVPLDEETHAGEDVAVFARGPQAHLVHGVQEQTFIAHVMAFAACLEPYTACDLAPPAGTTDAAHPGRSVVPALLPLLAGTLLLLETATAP
Numbers stand for hits; 0 = inactive; - = not tested or not shown.

SMILES | M1 antag | HER2 expr 66K | M1 agonist | Cav32 inh | PLAP activator
Cc1cccc(OCC(=O)NNC(=O)Nc2cccc(Cl)c2)c1C | - | - | - | 0 | 0
O=C(Nc1ccc(-c2cn3ccsc3n2)cc1)c1ccc(F)c(S(=O)(=O)N2CCOCC2)c1 | 0 | 0 | 0 | 0 | 0
Cc1ccc(C(C)C)c(OCC(=O)Nc2ccccc2N2CCN(C)CC2)c1 | 0 | 0 | 0 | 0 | 0
CCc1nc(C)cn1S(=O)(=O)c1ccc(Cl)c(Cl)c1Cl | 0 | 0 | 0 | -3.57 | 0
O=C1NC[C@H](c2ccccc2)N(CCc2cccc(F)c2)C1=O | - | - | - | 0 | -
COc1ccc(-c2nn(-c3ccccc3)cc2C(=O)NCCCn2ccnc2)cc1 | 0 | 0 | 0 | 0 | 2.6
CC(Cc1cccs1)NC(=O)Nc1ccc(Cl)cc1 (stereo not given) | - | - | - | 0 | 0
COc1cc(C2C(C#N)=C(N)Oc3cc(C)n(Cc4ccccn4)c(=O)c32)cc2c1OCO2 (stereo not given) | -10 | 0 | 34 | - | -
O=C1NC(Cc2c[nH]c3ccccc23)C(=O)N1CCOc1ccccc1 (stereo not given) | 0 | 0 | 0 | 0 | 0
CC(=O)Nc1ccc(C(=S)NCc2ccco2)cc1 | - | - | - | - | 0
O=C(CCS(=O)(=O)c1cccc2nsnc12)NC1CCCCC1 | - | - | - | 0 | 0
Cc1ccc(C)c(NS(=O)(=O)c2cc(C(=O)Nc3cccc(N(C)S(C)(=O)=O)c3)ccc2C)c1 | - | - | - | -4.45 | 0
CC(C)(C)c1ccc(C(=O)Nc2cnccn2)cc1 | 0 | 0 | 0 | 0 | 0
C#CC(CO)N(CCN(Cc1ccccc1)C(C#C)CO)Cc1ccccc1 (stereo not given) | 0 | 0 | 0 | -6.7 | 0
CCOC(=O)Cc1csc(NC(=O)CSc2nnnn2-c2ccc(F)cc2)n1 | 0 | 0 | 0 | -4.5 | 0
CC1(C)Cc2nc3oc4c(N5CCOCC5)ncnc4c3cc2CO1 | - | - | - | 0 | 0
COc1ccc(OC)c(S(=O)(=O)N2CCN(c3c(C)cccc3C)CC2)c1 | 0 | 0 | 0 | -7.3 | 0
Cn1cc(-c2nnnn2-c2cccc(C(F)(F)F)c2)c(C(F)(F)F)n1 | - | - | - | - | 0
O=C(C1CCC(CNS(=O)(=O)c2cccc3nsnc23)CC1)N1CC=C(c2ccccc2)CC1 (stereo not given) | - | - | - | -7.9 | 0
CCOC(=O)c1c(-c2ccc(C)o2)csc1NC(=O)COC(=O)c1ccc(NC(N)=O)cc1 | - | - | - | 0 | 0
CCc1nc(C)cc(N)c1OCc1ccccc1 | 0 | 0 | 0 | 0 | 0
O=C(/C=N/O)NCc1ccncc1 | 0 | 0 | 0 | -7.99 | 0
CC1CCC(NC(=O)CN2CCCN(Cc3ccc(F)cc3Cl)C2=O)CC1 (stereo not given) | 0 | 0 | 0 | -3.9 | 0
CCOC(=O)c1c(C)n(C)c2ccc(OCC(O)CN3C(=O)c4ccccc4S3(=O)=O)cc12 (stereo not given) | 0 | 0 | 7.2 | 0 | 0
Cc1cccc(CSc2ncnc3nc[nH]c23)c1 | 0 | 0 | 0 | - | 2.2
SMILES | M1 antag | HER2 expr 66K | M1 agonist | Cav32 inh | PLAP activator
CCCC(=O)O[C@H]1C[C@@H](C)N(C(=O)c2ccccc2)c2ccc(C)cc21 | - | - | - | -8 | 0
O=c1c2c(-c3ccco3)csc2nc(SCc2cn3cccnc3n2)n1-c1ccccc1 | 0 | 0 | 0 | -4.43 | 0
CCn1c(-c2cc(-c3ccc(OC(C)C)cc3)nc3ccccc23)n[nH]c1=S | - | - | - | 0 | 2.2
Cc1ccccc1OC(=O)n1c(=S)oc2cc(Cl)ccc21 | - | - | - | 0 | 0
CCCCOc1ccc(C(=O)NC)cc1 | 0 | 0 | 0 | 0 | 0
CCC(C)NC(=O)c1ccc(CS(=O)(=O)Cc2ccc(Cl)cc2)o1 (stereo not given) | - | - | - | 0 | 0
COc1ccc(C(C)=O)cc1COc1ccc(-n2cnnn2)cc1 | - | - | - | 0 | 0
CCOC(=O)CCSc1nc(C)cc(C(F)(F)F)c1C#N | 0 | 0 | 0 | 0 | 0
CCc1ccc(NC(=O)CSc2nnc(Cc3cccn3C)n2-c2ccc(F)cc2)cc1 | 0 | 0 | 0 | -4.1 | 0
Cc1cccc(OCCCCc2c(C)n[nH]c2C)c1 | 0 | 0 | 0 | -5.8 | 0
CCN1CCN(C(=O)c2ccc3c(c2)N(Cc2ccc(F)cc2)C(=O)c2ccccc2S3=O)CC1 (stereo not given) | 0 | 0 | 0 | -7.2 | -
Cc1ccc(Cn2ncc3c(N4CCN(c5ccccc5C)CC4)ncnc32)cc1 | 0 | 0 | 0 | -5.6 | 0
Cc1c(C(=O)NCCc2ccccc2)oc2ccc(S(=O)(=O)N3CCC4(CC3)OCCO4)cc12 | 0 | 0 | 0 | 0 | 0
O=C(O)c1ccc(-n2nnnc2SCc2ccccc2F)cc1 | 0 | 0 | 0 | -4.1 | 0
COc1ccc(C2C(C(=O)Nc3ccccc3)=C(C)Nc3nc(CCCO)nn32)cc1 (stereo not given) | 0 | 0 | 0 | 0 | 0
O=C(CC(c1ccccc1)c1cc(Br)ccc1O)NCc1ccco1 (stereo not given) | 0 | 0 | 0 | -9.9 | 0
CC1Cc2ccccc2N1C(=O)CSc1nnc2c(n1)[nH]c1ccc(F)cc12 (stereo not given) | - | - | - | -5.9 | -
CCOc1cc(C(c2c(C)[nH][nH]c2=O)c2c(C)[nH][nH]c2=O)ccc1OCc1ccc([N+](=O)[O-])cc1 | - | - | - | 0 | 2.7
CCCCn1c(SCc2nnc(-c3ccccc3)o2)nc2c1c(=O)n(C)c(=O)n2C | 0 | 0 | 3 | 0 | 0
CC(C)CNC(=O)COC(=O)c1ccc(Cl)c(S(N)(=O)=O)c1 | - | - | - | 0 | 0
O=S(=O)(c1ccccc1)n1nc(-c2ccccc2)nc1NCc1ccco1 | 0 | 0 | 0 | -4.5 | 0
CC(C)(C)NC(=O)C(c1ccco1)N(C(=O)Cn1nnc(-c2ccc(F)cc2)n1)c1ccccc1 (stereo not given) | 0 | 0 | 0 | - | -
CC1(C)Cc2ccccc2C(N)=C1C#N | 0 | 0 | 0 | 0 | 0
Cc1nc2c(C(=O)NCCC(C)C)c[nH]n2c(=O)c1Cc1ccccc1F | - | - | - | -5.2 | 0
C=CCOc1c(Br)cc(CNc2nccs2)cc1OC | - | - | - | -7.9 | -
SMILES | M1 antag | HER2 expr 66K | M1 agonist | Cav32 inh | PLAP activator
COc1ccc(OC)c(C(=O)CSc2nc3c(c(=O)n(C)c(=O)n3C)n2C(C)C)c1 | 0 | 0 | 0 | 0 | 0
O=C1c2ccsc2SCCN1Cc1ccc(Cl)cc1Cl | - | - | - | -4.58 | 0
O=C(CN(Cc1ccco1)C(=O)c1cccc(Cl)c1)Nc1c(Cl)cc(Cl)cc1Cl | - | - | - | -4.49 | 0
CCOCC(=O)Nc1nc(-c2ccccc2)c(CC)s1 | - | - | - | 0 | 0
Clc1ccc2c(c1)-c1nnc(Br)n1-c1ccccc1S2 | - | - | - | -3.9 | -
CC(=O)c1ccc2c3c(cccc13)C(=O)N(c1c(C)nn(C)c1C)C2=O | 0 | 0 | 0 | 0 | 0
O=C(CN(C(=O)Cn1nnc(-c2ccccc2F)n1)c1cccc2c1CCCC2)NCc1ccccc1 | - | - | - | -6.1 | -
COC(=O)c1ccc(C)c(NS(=O)(=O)c2ccc(OC)cc2)c1 | - | - | - | 0 | 0
Cc1ccc2nc(C(O)C(O)c3nc4ccc(C)cc4[nH]3)[nH]c2c1 (stereo not given) | 0 | 0 | 0 | 0 | 2.1
Cc1ccc(Cn2c(=N)c(C(=O)NCc3ccco3)cc3c(=O)n4ccccc4nc32)cc1 | 0 | 0 | 0 | - | -
Cc1ccc(CN(C)CCc2ccccn2)cc1 | 0 | 0 | 0 | 0 | 0
CCCCn1c(-c2cccs2)nc2nc3ccccc3nc21 | - | - | - | 0 | 0
CCN1CCN(c2nc(SC)nc3sc4c(c23)CC(C)(C)OC4)CC1 | 0 | 0 | 0 | 0 | 0
